In PubChem BioAssay AID765 (NMMLSC, 2007) one finds inhibition data, which are given here for 36 compounds.

The source made the active and inactive calls. No stated cut-off is given here; in the data, active means inhibition above about 31%; inactive means the rest.

Chain of N-formyl peptide receptor 2 (Homo sapiens) (P25090 whole entry, looked up): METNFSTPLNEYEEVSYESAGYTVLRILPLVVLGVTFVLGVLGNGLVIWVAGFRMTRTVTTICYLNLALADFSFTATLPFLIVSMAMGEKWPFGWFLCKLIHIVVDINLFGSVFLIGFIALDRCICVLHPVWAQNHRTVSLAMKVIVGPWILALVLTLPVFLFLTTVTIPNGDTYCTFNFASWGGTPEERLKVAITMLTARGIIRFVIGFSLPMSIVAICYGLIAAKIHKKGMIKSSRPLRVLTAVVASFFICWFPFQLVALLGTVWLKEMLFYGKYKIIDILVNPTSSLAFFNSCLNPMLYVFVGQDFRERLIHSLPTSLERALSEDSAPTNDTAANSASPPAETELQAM

The test concerns the target N-formyl peptide receptor 2 (Homo sapiens) (UniProt P25090). Kind of test: human FPR2 ligand displacement single-point screen – cell-based, flow cytometry, single concentration (AID 765). The conditions noted are these: FPRL1-expressing cells, fluorescent ligand binding inhibition, hits give high values; at 5.1 µM unless noted. (In general: In flow cytometry, cells or beads pass a laser one at a time.)
Take `Fc1ccc(-c2cc(C(F)(F)F)nc(N3CCN(c4cccc(Cl)c4)CC3)n2)cc1`: the inhibition was 19.5% (inactive).
For `CN1CCN(c2nc(-c3ccccc3)c3cc(Cl)ccc3n2)CC1` the value was -15% [at 6.6 µM] (inactive); for `CCCC(=O)Nc1cc(-c2cn3cccnc3n2)ccc1OC`, 2.2% [at 7.2 µM] (inactive).
With `CCOC(=O)N1CCN(c2nc(-c3cccc(OC)c3)cc(C(F)(F)F)n2)CC1`, the inhibition was -16.3% [at 5.4 µM] (inactive).
As for `O=C(c1cccc(F)c1)N1CCN(c2nc(-c3ccc(F)cc3)cc(C(F)(F)F)n2)CC1`, the inhibition was 2.3% [at 5 µM] (inactive).
The value for `COc1ccc(-c2cn3cccnc3n2)cc1NC(=O)C1CC1` was 71.5% [at 7.2 µM] (active).
The value for `O=C(O)C1CC=CCC1C(=O)N1CCN(c2nc(-c3ccccc3Cl)c3cc(Br)ccc3n2)CC1` (stereo unspecified) was -6.7% [at 4 µM] (inactive); that for `CC(=O)N1CCN(c2nc(-c3ccccc3)c3ccccc3n2)CC1` was -11.2% [at 6.7 µM] (inactive).
The value for `Fc1ccc(-c2cc(C(F)(F)F)nc(N3CCN(c4ccccc4)CC3)n2)cc1` was 1.9% [at 5.5 µM] (inactive); that for `COc1ccc(-c2cn3cccnc3n2)cc1NC(=O)c1cc(Br)ccc1Cl` was 4.3% [at 4.9 µM] (inactive).
For the compound `COc1ccc(C2CC(=O)c3cnc(N4CCN(Cc5ccc6c(c5)OCO6)CC4)nc3C2)cc1` (stereo unspecified), the inhibition is 8% [at 4.7 µM] (inactive).
On to `COc1ccc(-c2cn3cccnc3n2)cc1NC(=O)c1ccc(C(C)(C)C)cc1`, for which the inhibition is -1% [at 5.6 µM] (inactive).
For `O=C(O)CC1(CC(=O)N2CCN(c3nc(-c4ccccc4Cl)c4cc(Br)ccc4n3)CC2)CCCC1` the value was -5.2% [at 3.9 µM] (inactive); for `Clc1cccc(-c2nc(N3CCN(C4CCCCC4)CC3)nc3c2COc2ccccc2-3)c1`, -1.5% [at 4.8 µM] (inactive); for `COc1ccc(-c2cn3cccnc3n2)cc1NC(=O)c1ccc(Br)cc1`, -12.5% [at 5.3 µM] (inactive).
For `COc1ccc(-c2cn3cccnc3n2)cc1NC(=O)CCc1ccccc1` the value was 16% [at 6 µM] (inactive); for `COc1ccc(-c2cn3cccnc3n2)cc1NC(=O)C(C)Oc1ccccc1` (stereo unspecified), -8.6% [at 5.7 µM] (inactive).
Take `CC(=O)N1CCN(c2nc(-c3ccccc3)c3cc(C)ccc3n2)CC1`: the inhibition is 5.6% [at 6.4 µM] (inactive).
The value for `CCN1CCN(c2nc(-c3ccc(Cl)cc3)cc(C(F)(F)F)n2)CC1` was -7.7% [at 6 µM] (inactive); that for `Cc1ccc2nc(N3CCN(C(=O)CCC(=O)O)CC3)nc(-c3ccccc3)c2c1` was 6.9% [at 5.5 µM] (inactive); that for `CCCCN1CCN(c2nc(-c3ccccc3)c3cc(C)ccc3n2)CC1` was 17.2% [at 5.6 µM] (inactive).
For `O=C(N1CCN(c2nc(-c3ccccc3)c3ccccc3n2)CC1)C(F)(F)F` the value was 24.8% [at 5.8 µM] (inactive).
The value for `O=C(c1ccccc1)N1CCN(c2nc(-c3ccccc3)c3ccccc3n2)CC1` was -1.3% [at 5.6 µM] (inactive); that for `CC(C)(C)OC(=O)N1CCN(c2nc(-c3ccccc3)c3cc(Br)ccc3n2)CC1` was -2.1% [at 4.7 µM] (inactive); that for `CC1CCc2nc(N3CCN(Cc4ccccc4)CC3)nc(C(F)(F)F)c2C1` (stereo unspecified) was -10.7% [at 5.7 µM] (inactive).
As to `CCCC(CCC)C(=O)Nc1cc(-c2cn3cccnc3n2)ccc1OC`, the inhibition is 19.4% [at 6.1 µM] (inactive).
With `COc1ccc(C2CC(=O)c3cnc(N4CCN(Cc5ccc6c(c5)OCO6)CC4)nc3C2)c(OC)c1` (stereo unspecified), the inhibition is -2.7% [at 4.4 µM] (inactive).
Turning to `COc1ccc(-c2cc(-c3ccc(F)cc3)nc(N3CCN(C)CC3)n2)cc1`, the inhibition is -2.6% [at 5.9 µM] (inactive).
For `O=C(O)CCCC(=O)N1CCN(c2nc(-c3ccccc3)c3ccccc3n2)CC1` the value was -1.7% [at 5.5 µM] (inactive); for `Cc1ccc(-c2cc(C(F)F)nc(N3CCN(c4ccccc4)CC3)n2)cc1`, 21.3% [at 5.8 µM] (inactive).
The value for `CCOC(=O)N1CCN(c2nc(-c3ccc(Cl)cc3)cc(C(F)(F)F)n2)CC1` was -12% [at 5.4 µM] (inactive).
The value for `Cc1ccc2nc(N3CCN(C(=O)CCCC(=O)O)CC3)nc(-c3ccccc3)c2c1` was 1.1% [at 5.3 µM] (inactive); that for `FC(F)(F)c1cc(-c2cccs2)nc(N2CCN(Cc3ccccc3)CC2)n1` was 12.5% [at 5.5 µM] (inactive).
For the compound `Cc1ccc(-c2cn3cccnc3n2)cc1NC(=O)C(C)C`, the inhibition was -3.4% [at 7.6 µM] (inactive).
The value for `COc1ccc(C2CC(=O)c3cnc(N4CCN(Cc5ccc6c(c5)OCO6)CC4)nc3C2)cc1OC` (stereo unspecified) was 11.9% [at 4.4 µM] (inactive).
The value for `COc1ccccc1-c1cc(C(F)(F)F)nc(N2CCN(Cc3ccccc3)CC2)n1` was 14.1% [at 5.2 µM] (inactive).

One may read the inhibition as the change of the read-out against control, counted positive when it falls.
